An excerpt weighted towards active compounds, which were near 7.8% of everything screened.
Vaccinia Venus: qHTS for Stage-Specific Inhibitors of Vaccinia Orthopoxvirus: Venus Reporter Primary qHTS; Vaccinia virus Venus reporter expression, fluorescence; Potency, µM (doses to about 36.5 µM), without a hit: at the top dose activity change, negative = inhibition, most hits filed as inhibitors; 330,000 compounds, 0.46% hits; calls by dose curve; tested in A549 cells; further: potency means the concentration at half of the fitted maximal effect; nearly all actives have a fitted effect of over 30% in size
MARV entry inh: qHTS for inhibitors of binding or entry into cells for Marburg Virus; Marburg virus pseudotyped entry inhibition, cell reporter; Potency, µM (doses to about 37.8 µM), for the others: top-dose activity change, negative = inhibition, most hits filed as inhibitors; 300,000 compounds, 1.8% hits; calls by dose curve; tested in HEK293 cells; further: potency means the concentration at half of the fitted maximal effect
Vaccinia mCherry: qHTS for Stage-Specific Inhibitors of Vaccinia Orthopoxvirus: mCherry Reporter Primary qHTS | AID 720579, 2013 | 310,000 compounds, 0.63% hits | Potency, µM (series often up to 36.5 µM), inactives show at the top dose activity change, negative = inhibition, usual class: inhibitors | Vaccinia virus mCherry reporter infection, fluorescence; calls by dose curve; tested in A549 cells; further: potency means the concentration at half of the fitted maximal effect; nearly all actives have a fitted effect of over 35% in size
Lassa entry inh: qHTS for Inhibitors of binding or entry into cells for Lassa Virus | Lassa virus pseudotype entry inhibition, cell reporter | Potency, µM (top dose mostly 37.9 µM), for the others: top-dose activity change, negative = inhibition, usual class: inhibitors | 300,000 compounds, 1.2% hits | AID 540256, 2011; calls by dose curve; tested in HEK293 cells; further: potency means the concentration at half of the fitted maximal effect; nearly all actives have a fitted effect of over 50% in size
HCV inh: qHTS Assay for Inhibitors of Hepatitis C Virus (HCV). Potency, µM (doses to about 41.8 µM), without a hit: top-dose activity change, negative = inhibition, actives largely listed as inhibitors. Huh7.5.1 HCVcc-Cre infection, luciferase reporter, 44 h. 340,000 compounds, 3.4% hits; active means well fitted inhibition curve with a large enough effect; inconclusive means small, poorly fitted or top-dose-only effect, or another doubt; inactive means no such curve, though single readings can be large or run the other way; further: potency means the concentration at half of the fitted maximal effect
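Infectious HCV cell culture screen: compound-treated cells (1,000/well, pre-plated 4 h) are infected with HCVcc-Cre at roughly 0.5 moi and grown 44 h. Infection is quantified by luciferase signal after 15 min substrate incubation at room temperature.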
HCMV antiviral: qHTS Assay for inhibitors of the human cytomegalovirus (HCMV); HFF cells, HCMV-luciferase reporter, 72 h; active compounds read low; activity change, negative = inhibition, % at 57.5 µM; 410,000 compounds, 4.5% hits; AID 1259415, 2018; in the data active means activity change below about -60%; inconclusive means no clear call, values can overlap the other calls; inactive means above about -39%
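Luciferase read-out from HCMV-luciferase-infected HFFs (MOI 1 PFU/cell) 72 h post infection at 37C; compounds added after 16 h cell attachment; activity normalized between buffer-only basal and Salinomycin (10uM) inhibitor controls.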
* hit, by the source's call; [ ] = dose if it differs, or a comment. On the % scale 0 is the no-effect control and ±100 the full control effect.

COc1ccc(-n2c(N)cc(=O)[nH]c2=O)cc1 was read as Vaccinia Venus -12%[7.34 µM], MARV entry inh 16%[46.1 µM], Vaccinia mCherry -3%[7.34 µM], Lassa entry inh 0% and HCV inh 5%.
For Oc1c(C(Nc2ccccn2)c2ccccc2)ccc2cccnc12 (configuration not stated) the results were Vaccinia Venus inconclusive and Vaccinia mCherry 11µM*.
For Clc1cccc(CN2CCc3c([nH]c4ccccc34)C2)c1 the results were Vaccinia Venus -28%, MARV entry inh 8.9µM*, Vaccinia mCherry inconclusive, Lassa entry inh inconclusive, HCV inh inconclusive and HCMV antiviral 57.
For C/C(=N\NC(=O)c1cc(-c2cccnc2)nc2ccccc12)c1ccccc1O the results were Vaccinia Venus inconclusive, MARV entry inh 10µM*, Vaccinia mCherry inconclusive, Lassa entry inh inconclusive, HCV inh 4µM* and HCMV antiviral -102*.
For CCOCCCn1cc(C(=O)c2cc(Br)ccc2O)cc(C#N)c1=O the results were Vaccinia Venus 18%, MARV entry inh -27%[46.1 µM], Vaccinia mCherry -16%, Lassa entry inh inconclusive, HCV inh -18% and HCMV antiviral 12.
For C=Cn1cc[n+](CC(=O)c2ccc(-c3ccccc3)cc2)c1 the results were Vaccinia Venus 0%, MARV entry inh 12%[46.1 µM], Vaccinia mCherry inactive, Lassa entry inh -24%[46.1 µM], HCV inh inconclusive and HCMV antiviral -63*.
Screening COC(=O)C[C@H]1C[C@@H]2c3cc(NS(=O)(=O)c4cccc(OC)c4)ccc3O[C@@H]2[C@@H](CO)O1 returned Vaccinia Venus -12%, Vaccinia mCherry -24% and HCMV antiviral -22.
For CCc1ccc(NC(=O)COc2ccc(F)cc2C(=O)c2cnn(-c3ccccc3)c2)cc1 the results were Vaccinia Venus -11%, MARV entry inh inconclusive, Vaccinia mCherry inactive, Lassa entry inh -27%, HCV inh inconclusive and HCMV antiviral -102*.
Screening O=C(Nc1nc2ccc(F)cc2s1)c1nc(S(=O)(=O)Cc2ccccc2F)ncc1Cl returned Vaccinia Venus -19%, MARV entry inh inconclusive, Vaccinia mCherry -24%, Lassa entry inh inconclusive and HCMV antiviral -109*.
`COc1cc(Cl)c(C)cc1Nc1nc2ccccc2n2cnnc12` gave Vaccinia Venus -10%, MARV entry inh inconclusive, Vaccinia mCherry -11% and HCMV antiviral 36.
For CN(c1ccc(C(=O)NCC2CCCO2)cc1)S(=O)(=O)c1ccc(Cl)cc1 (configuration not stated) the results were Vaccinia Venus -16%, Vaccinia mCherry -11% and HCMV antiviral 3.
For CC1CC1C(=O)Nc1nc(-c2ccc(Cl)s2)cs1 (configuration not stated) the results were Vaccinia Venus -24%, MARV entry inh -44%[46.1 µM], Vaccinia mCherry inconclusive, HCV inh inconclusive and HCMV antiviral -9.
Screening COc1cc(Cl)c(C)cc1NC(=O)Cn1ncc2c(=O)oc3ccccc3c21 returned Vaccinia Venus -14%, MARV entry inh 1%[46.1 µM], Vaccinia mCherry -18%, Lassa entry inh 18%[46.1 µM] and HCMV antiviral 3.
`O=C(NC1CC(=O)N(c2ccc(F)cc2)C1)C1CCCC1` (configuration not stated) gave Vaccinia Venus -2%, Vaccinia mCherry -4%, Lassa entry inh 13%[46.1 µM] and HCMV antiviral -12.
Screening Cc1cccc(CCNC(=O)C2CCC(CNS(=O)(=O)c3ccccc3)CC2)c1 (configuration not stated) returned Vaccinia Venus -5%, Vaccinia mCherry -21%, Lassa entry inh -7%[46.1 µM] and HCMV antiviral -1.
`CSc1ncnc2c1ncn2C1OC(CO)C(O)C1O` (configuration not stated) gave Vaccinia Venus -22% and Vaccinia mCherry -23%.
Cc1ccccc1OCCCCn1cnc2ccccc21 was read as MARV entry inh -22%, Lassa entry inh -2%, HCV inh 7.9µM* and HCMV antiviral -68*.
Cn1nnnc1Sc1ncnc2scc(-c3cccc(C(F)(F)F)c3)c12 was read as HCMV antiviral -99*.
For CCOC(=O)c1cc(OC(=O)c2ccc(Cl)cc2)n(-c2ccccc2)n1 the results were Vaccinia Venus 3%, MARV entry inh 22%[46.1 µM], Vaccinia mCherry 1%, Lassa entry inh -4%[46.1 µM] and HCMV antiviral 5.
CCOc1ccccc1N(C(=O)c1ccco1)C(C(=O)NC1CCCC1)c1cccs1 (configuration not stated) was read as Vaccinia Venus -1%, MARV entry inh inconclusive, Vaccinia mCherry -16%, Lassa entry inh -12%[46.1 µM], HCV inh -15% and HCMV antiviral -63*.
`O=C(C1CCCN(S(=O)(=O)c2ccc(Br)s2)C1)N1CCN(c2ccccc2F)CC1` (configuration not stated) gave Vaccinia Venus -6%, MARV entry inh 9%[46.1 µM], Vaccinia mCherry -21%, Lassa entry inh 2%[46.1 µM] and HCMV antiviral 7.
CCOC(=O)N/N=C\c1ccccc1OC/C=C/c1ccccc1 was read as HCV inh inconclusive and HCMV antiviral 49.
For CCCCCn1c(=O)[nH]c2cc(C(=O)NCc3ccc(C)cc3)ccc2c1=O the results were Vaccinia Venus -3%, MARV entry inh 19%[46.1 µM], Vaccinia mCherry -5%, Lassa entry inh 12%[46.1 µM] and HCMV antiviral 9.
For CCOc1ccc(CCNC(=O)Cn2ccc3cc(S(=O)(=O)N4CCCCCC4)ccc32)cc1 the results were Vaccinia Venus -5%, Vaccinia mCherry inactive, Lassa entry inh -15%[46.1 µM] and HCMV antiviral -14.
Cc1sc(NC(=O)c2ccccc2)c(C(=O)NCCN(C)C)c1C was read as MARV entry inh 21µM*, Lassa entry inh -25%, HCV inh inconclusive and HCMV antiviral 22.
`Cc1cccc(-n2c3nc(=O)n(C)c(=O)c-3cc3ccc(Cl)cc32)c1C` gave Vaccinia Venus 1%, MARV entry inh 16%[46.1 µM], Vaccinia mCherry -2%, Lassa entry inh -7%[46.1 µM] and HCMV antiviral 5.
CCOc1ccc(CNC(=O)c2cc3c(=O)n(C)c4ccccc4c3s2)cc1 was read as Vaccinia Venus inconclusive, MARV entry inh -16%[46.1 µM], Vaccinia mCherry inconclusive, Lassa entry inh -1%[46.1 µM] and HCMV antiviral -2.
Screening COc1ccccc1Nc1c2c(nc3ccc(NC(=O)c4cccc(OC)c4OC)cc13)CCCC2 returned Vaccinia Venus -13%[7.34 µM], MARV entry inh inconclusive, Vaccinia mCherry -12%[7.34 µM], Lassa entry inh 7.9µM* and HCMV antiviral -98*.
OC[C@H]1OC([S-])[C@H](O)[C@@H](O)[C@@H]1O.[Au+] (some centres not stated) was read as Vaccinia Venus -1% and Vaccinia mCherry -15%.
